In the supplement of paper PMC7156485:
± gives the standard deviation of the averaged measurements.

Tests used:
Conditions in all cases: concentration: 10 µM; 24 h
HCC1569 [1] = assay: cell number relative to DMSO (% of DMSO); higher = more cells (less growth inhibition / toxicity)
Outline: (§1)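 HCC1569 and TDF cells were seeded at 800 per well in 384-well plates in RPMI with 10% FBS and treated with compounds at 10 µM for 24 h at 37 °C, in triplicate. After fixation in 3.7% formaldehyde, cells were stained with a rabbit anti-H1.0 antibody, an AlexaFluor 647 secondary and DAPI, and six fields per well were imaged at ×10. H1.0 nuclear intensity or cell number is given as percent of the plate control, using the median of replicates, with HCC1569 values smoothed for positional effects.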

TDF [2] = assay: as above
Outline: as §1

TDF [3] = assay: H1.0 immunofluorescence intensity relative to DMSO (% of DMSO); higher = stronger H1.0 induction, active = 120 or more
Outline: as §1

HCC1569 [4] = assay: H1.0 immunofluorescence intensity relative to DMSO (% of DMSO); higher = stronger H1.0 induction, active = 140 or more
Outline: as §1
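Wherever H1.0 immunofluorescence intensity relative to DMSO is given: TDF is a line of transformed human dermal fibroblasts of mesenchymal origin.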
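Wherever cell number relative to DMSO is given: TDF denotes transformed human dermal fibroblasts of mesenchymal origin.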

SMILES	cell number (HCC1569 [1])	cell number (TDF [2])	H1.0 immunofluorescence intensity (TDF [3])	H1.0 immunofluorescence intensity (HCC1569 [4])
O=C(O)C1C2CCC(O2)C1C(=O)O (stereo not given) [Endothall]	97.6	97.8	108 (inactive)	129 (inactive)
CC(Cc1ccc2c(c1)OC(C(=O)[O-])(C(=O)[O-])O2)NCC(O)c1cccc(Cl)c1.[Na+].[Na+] (stereo not given)	97.5	106	88.7 (inactive)	95.9 (inactive)
COc1cc2c(cc1O)CC1c3c(cc(O)c(OC)c3-2)CCN1C (stereo not given) [Boldine]	103	103	105 (inactive)	99.9 (inactive)
Cc1nccc2c1[nH]c1ccccc12 [Harmane]	100 ± 0.98	106 ± 11	97 (inactive)	96.7 (inactive)
COc1ccc(O)c(C(C)(C)C)c1	106	107	94.5 (inactive)	91.3 (inactive)
CC(C)(C)c1cc(C=C(C#N)C#N)cc(Br)c1O	99.2	99.1	110 (inactive)	99.8 (inactive)
COC1=CC(=O)OC(C=Cc2ccccc2)C1 (racemic)	104	92	95.5 (inactive)	83 (inactive)
N#CC(OC1OC(COC2OC(CO)C(O)C(O)C2O)C(O)C(O)C1O)c1ccccc1 (stereo not given) [Amygdalin]	103	91.7	100 (inactive)	90.7 (inactive)
CCCC(=O)OCC[N+](C)(C)C [Butyrylcholine]	101	104	92.9 (inactive)	111 (inactive)
CC(C)C1(NC(=O)C2C=C3c4cccc5[nH]cc(c45)CC3N(C)C2)OC2(O)C3CCCN3C(=O)C(Cc3ccccc3)N2C1=O (stereo not given) [Ergocristine]	102	109	92.8 (inactive)	90.3 (inactive)
COc1ccc2c(c[n+](C)c3c4cc5c(cc4ccc23)OCO5)c1OC.[Cl-] [Chelerythrine]	114	17.4	139 (active)	96.2 (inactive)
CNc1ccc2oc(CC3OC4(CCC3C)OC(C(C)C(=O)c3ccc[nH]3)C(C)CC4C)nc2c1C(=O)O (stereo not given)	70.4	49.7	151 (active)	124 (inactive)
Cc1sc2ccccc2c1CC1=NCCN1.O=C(O)C(=O)O [Benazoline oxalate]	104	106	92 (inactive)	81.1 (inactive)
CCN1CC2(C)CCC(OC)C34C2C(OC(C)=O)C2(OCOC25CC(OC)C2CC3(O)C5C2OC)C14 (stereo not given) [Deltaline]	105	104	98.2 (inactive)	96.9 (inactive)
Cl.OCc1cnc[nH]1 [4-Imidazolemethanol hydrochloride]	99.6	102	93.3 (inactive)	94.1 (inactive)
CCCC[N+]1(C)C2CC(OC(=O)C(CO)c3ccccc3)CC1C1OC12.[Br-] (stereo not given) [Scopolamine N-butylbromide]	99.1	111	93.6 (inactive)	88.1 (inactive)
CC(N)C(O)c1ccccc1 (stereo not given) [Phenylpropanolamine]	102	94	100 (inactive)	99.8 (inactive)
COC1=CC(=O)OC(C=Cc2ccc3c(c2)OCO3)C1 (stereo not given) [Methysticin]	106	106	90.6 (inactive)	89 (inactive)
Cl.Clc1cc(I)cc(Cl)c1NC1=NCCN1 [p-Iodoclonidine hydrochloride]	102	101	94.9 (inactive)	85.2 (inactive)
Cl.NCCc1c[nH]c2ccc(O)cc12 [Serotonin hydrochloride]	102	118	90.1 (inactive)	92.2 (inactive)
Br.CCCN1CCc2cc(O)cc3c2C1Cc1ccc(O)c(O)c1-3 (stereo not drawn) [R(-)-2,10,11-Trihydroxy-N-propylnoraporphine hydrobromide]	95.1	110	89.2 (inactive)	100 (inactive)
NC(Cn1ccc(=O)[nH]c1=O)C(=O)O (stereo not drawn) [S(-)-Willardiine]	104	118	97.7 (inactive)	97.6 (inactive)
CN[C@@H]1Cc2cccc3[nH]c(=O)n(c23)C1.O=C(O)C=CC(=O)O	101	105	92.5 (inactive)	89.2 (inactive)
CN1CCc2cc3c(cc2C1C1OC(=O)c2c1ccc1c2OCO1)OCO3 (single isomer, unassigned; (+)) [(+)-Bicuculline]	92.1 ± 16	89.1 ± 15	98.9 (inactive)	92.6 (inactive)
Cl.NCCc1ccc(O)cc1 [4-Hydroxyphenethylamine hydrochloride]	96.2	100	96.7 (inactive)	100 (inactive)

SMILES	cell number (HCC1569 [1])	cell number (TDF [2])	H1.0 immunofluorescence intensity (TDF [3])	H1.0 immunofluorescence intensity (HCC1569 [4])
NC(Cn1oc(=O)[nH]c1=O)C(=O)O (single isomer, unassigned; (+)) [(+)-Quisqualic acid]	101	94.1	93.9 (inactive)	103 (inactive)
CS(=O)CCCCN=C=S (stereo not given) [1-isothiocyanato-4-(methylsulfinyl)butane]	99.7	94.9	93.7 (inactive)	89.6 (inactive)
C[N+]1(C)C2CCC1CC(OC(=O)c1c[nH]c3ccccc13)C2.[I-] (stereo not given) [3-Tropanylindole-3-carboxylate methiodide]	100	106	95.5 (inactive)	114 (inactive)
CC(C)NCC(O)c1ccc(N)c(C#N)c1 (stereo not given) [Cimaterol]	103	108	87.7 (inactive)	102 (inactive)
COc1cc(CC(C)N)c(OC)cc1I.Cl (racemic)	101	109	91.3 (inactive)	88.9 (inactive)
COc1cc(=O)oc(C=CC=CC=CC(C)=CC2(C)OC(C)C(C)(O)C2O)c1C (stereo not given) [Citreoviridin]	36.3	38.6	123 (active)	77.4 (inactive)
CC(C)N(CCC(C(N)=O)(c1ccccc1)c1ccccn1)C(C)C.O=P(O)(O)O (stereo not given)	99.8	101	103 (inactive)	102 (inactive)
C[N+]1(C)C2CC(OC(=O)C(CO)c3ccccc3)CC1C1OC12.O=[N+]([O-])[O-] (single isomer, unassigned; (-)) [(-)-Scopolamine methyl nitrate]	99.7	98.7	93.1 (inactive)	106 (inactive)
CC1CCCC(O)CCCCCc2cc(O)cc(O)c2C(=O)O1 (stereo not given)	102	93.5	91.8 (inactive)	99.2 (inactive)
COc1cc(C=C(C#N)C#N)cc(O)c1O [Tyrphostin AG 34]	102	97.9	96.3 (inactive)	114 (inactive)
C=C1C(C)C2C(Cc3ccccc3)NC(=O)C23C(OC(C)=O)C=CC(C)(O)C(=O)C(C)CC=CC3C1O (stereo not given) [Cytochalasin D]	69.1	45.1	212 (active)	204 (active)
CCCN1CCCC(c2cccc(O)c2)C1.Cl (stereo not drawn) [R(+)-3PPP hydrochloride]	104	106	88.2 (inactive)	103 (inactive)
Cl.Cl.Clc1cccc(N2CCNCC2)c1 [1-(3-Chlorophenyl)piperazine dihydrochloride]	83.5	87.5	105 (inactive)	100 (inactive)
CCc1c(C(=O)OC)ncc2[nH]c3cc(OC)c(OC)cc3c12 [Methyl 6,7-dimethoxy-4-ethyl-beta-carboline-3-carboxylate]	95.8	99.5	88.1 (inactive)	130 (inactive)
Cn1ncnc1COc1nn2c(-c3c(F)cccc3F)nnc2cc1C1CCC1	102	100	93.6 (inactive)	99.6 (inactive)
COc1ccc2[nH]c3c(c2c1)CCNC3 [6-Methoxy-1,2,3,4-tetrahydro-9H-pyrido[3,4b] indole]	106	100	108 (inactive)	108 (inactive)
Cl.O=C(O)Cc1cnc[nH]1 [Imidazole-4-acetic acid hydrochloride]	105	107	93 (inactive)	93.3 (inactive)
Nc1ccncc1 [4-Aminopyridine]	101	103	95.3 (inactive)	88 (inactive)
CC(=O)C1CCC2C3CCC4CC(O)CCC4(C)C3CCC12C (stereo not drawn) [5alpha-Pregnan-3alpha-ol-20-one]	98.3	107	90.5 (inactive)	102 (inactive)
COC(=O)C(N)CCCN=C(N)N[N+](=O)[O-].Cl [NG-Nitro-L-arginine methyl ester hydrochloride]	103	109	89.9 (inactive)	92.5 (inactive)
CN(C)C(=O)Oc1cc(OC(=O)N(C)C)cc(C(O)CNC(C)(C)C)c1.Cl (stereo not given)	104	104	91.4 (inactive)	101 (inactive)
Cc1c(C(C)C2NCC(C)CC2O)ccc2c1CC1C2CC=C2CC(O)CCC21C (stereo not given) [Veratramine]	96.7	88.6	104 (inactive)	90.2 (inactive)
CNc1ccc2oc(CC3OC4(CCC3C)OC(C(C)C(=O)c3ccc[nH]3)C(C)CC4C)nc2c1C(=O)O (stereo not given) [Calcimycin]	43.8	23.3	180 (active)	128 (inactive)
CCCC(=O)OC1C(C)C2(O)C(C=C(CO)CC3(O)C(=O)C(C)=CC32)C2C(C)(C)C12OC(=O)CCC (stereo not given) [Phorbol 12,13-dibutyrate]	89.5	74.2	123 (active)	157 (active)
CC[N+](CC)(CC)CC.[Cl-] [Tetraethylammonium chloride]	101	108	90.2 (inactive)	108 (inactive)
